# Compound activity as filed in PubChem.
# This is a sample that favours compounds with a hit; in the whole collection about 1.5% have one here.
# MbtI inh: MbtI salicylate synthase inhibitors, primary screen, biochemical, fluorescence intensity; P9WFX0; purified MbtI enzyme, fluorescence intensity read-out; inhibition, % (test concentration not listed); actives 0.89% (n = 100,000); AID 493033, 2011; in the data active means inhibition mostly above about 56%, no sharp cut-off; inactive means mostly below about 77%
# PV pol inh: poliovirus RdRp elongation inhibitors, primary screen, biochemical, fluorescence polarization, total intensity. poliovirus polymerase elongation; active compounds read low. AID 588519, 2011. % elongation, % (compound at 16.7 µg/mL). Genome polyprotein (Poliovirus type 1 (strain Mahoney)), P03300. actives 0.66% (n = 150,000); in the data active means % elongation below about 90%
# AID504770: growth inhibition of E. coli YBA685, primary screen, V. cholerae RctB inhibitors | E. coli YBA685 rctB-dependent plasmid, OD600 growth, 3 h; active compounds read low | z-score (test concentration not listed) | actives 0.27% (n = 130,000); in the data active means z-score below about -2, passing the limit was not always enough
# Mtb MenB inh: M. tuberculosis MenB inhibitors, primary screen, biochemical, absorbance; actives 0.43% (n = 100,000); MenB enzyme assay, absorbance read-out; AID 540299, 2011; inhibition, % (test concentration not listed); 1,4-dihydroxy-2-naphthoyl-CoA synthase (Mycobacterium tuberculosis (strain ATCC 25618 / …; in the data active means inhibition above about 21%, passing the limit was not always enough
# Target sequence (P9WNP5 whole entry, looked up): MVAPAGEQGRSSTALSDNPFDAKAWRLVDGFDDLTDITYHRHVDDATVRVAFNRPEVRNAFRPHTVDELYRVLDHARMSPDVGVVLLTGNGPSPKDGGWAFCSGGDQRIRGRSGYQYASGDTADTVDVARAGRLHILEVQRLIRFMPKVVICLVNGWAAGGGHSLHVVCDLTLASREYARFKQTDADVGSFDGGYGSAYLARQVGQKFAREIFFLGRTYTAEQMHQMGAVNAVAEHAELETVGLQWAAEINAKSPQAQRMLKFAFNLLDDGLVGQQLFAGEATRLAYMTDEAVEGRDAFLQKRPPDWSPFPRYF
# Numbers without * were called inactive; i = inactive; x = no result given; ! = not confirmed by another sample.
SMILES,MbtI inh,PV pol inh,AID504770,Mtb MenB inh
CCN1C(=O)C(=Cc2ccc(OC(F)F)cc2)C(=O)N(CC)C1=S,54*,101,0.6,-85
Cc1cc(C)n(/N=C2/C(=O)Nc3ccc(Br)cc32)c(=O)c1C#N,-18,100,-0.25,-28
CCn1cc(C(=O)N2CCN(c3ccc(F)cc3)CC2)c(=O)c2cc(S(=O)(=O)N(C)C3CCCCC3)ccc21,x,107,x,x
S=C(Nc1ccccc1)N(Cc1ccccc1)Cc1ccccc1,-3,102,0.1,-61
CC(=O)N1CCOc2cc(S(=O)(=O)N3CCCC3)c(Cl)cc21,-9,102,-0.4,10
Cc1ccc(C(=O)CSc2cccc[n+]2[O-])cc1,69*,100,1.9,x
CCOC(=O)C1=C(N)OC2=C(C(=O)CCC2)C1c1ccc(OC)cc1 (stereo not given),x,108,-0.2,-5
CC(C)C(=O)Nc1nnc(-c2ccccc2)s1,x,87*,0.95,-7
Cc1snnc1C(=O)Oc1ccccc1-c1nnco1,-61,78*,0.6,10
CC(=NCCSCc1nc[nH]c1C)c1c(C)[nH]n(-c2nc3ccccc3s2)c1=O,3,103,-0.1,-12
N/C(=N\C(=S)Nc1ccccc1)N1CCOCC1,-1,103,1.5,-26
CSC(SC)=C(C#N)S(C)(=O)=O,68*,101,-1.1,18
COc1ccc(NC(=O)c2c(NC(=O)CSc3nnc(C4CC4)n3C)sc3c2CCCC3)cc1,36,111,1.6,-46
CCOC(=O)c1cccc(NC(=O)c2oc3c(c2C)-c2nn(CC)cc2CC3)c1,x,64*,x,x
Nc1nonc1C(=O)NN=c1c(=O)c2ccccc2c1=O,-26,47*,-0.8,i
Cc1ccc(C(=O)NNc2nc(Nc3ccccc3)nc(N3CCCC3)n2)cc1,-2,102,0.4,-4
NC(=O)c1ccc(F)c(F)c1,3,100,-0.9,-20
Cc1cc(C)nc(SCc2csc(N)n2)n1,1,98,-0.4,-24
N=C(N)SCc1csc(N)n1,x,87*,-0.45,7
CCOC(=O)c1cc2c(C(F)(F)F)cc(C(F)(F)F)nc2s1,-2,106,0.3,-4
O=C(N[C@@H](CO)[C@H](O)c1ccc([N+](=O)[O-])cc1)C(Cl)Cl,-15,101,-2.7*,-5
O=C(N1CCOCC1)N1CCN(c2ccccc2F)CC1,2,102,0.05,-14
O=Nc1ccc(NNC(=O)c2ccccc2O)cc1,46,101,-2.9*,-414
O=C(Sc1ccc(Cl)cc1)N1CCOCC1,x,x,0.7,x
Nc1nc(NC(=O)CCC(=O)O)nn1-c1ccccc1,5,102,-0.55,30*
SMILES,MbtI inh,PV pol inh,AID504770,Mtb MenB inh
N#Cc1nccnc1S(=O)(=O)c1cccs1,x,x,-7.8*,x
CCc1cc(=O)oc2c(C)c(OCC(=O)Nc3ccc4c(c3)OCO4)ccc12,7,80*,-0.7,-20
CCNc1nc(C)nc2sc(CC)cc12,x,103,-0.15,32*
Cc1[nH]c(=S)n(CC2CCCO2)c1C (stereo not given),95*,95,1.4,12
Cc1noc(C)c1CSc1ccccc1C(=O)NC(C)c1ccc(-n2ccnc2)cc1 (stereo not given),99*,98,-0.25,5
COC(=O)c1c(NC(=O)Cc2cccs2)sc2c1CCCC2,12,103,1.4,39*
COC(=O)c1ccsc1NC(=O)c1ccc(N(C)C)cc1,x,x,1.8,x
c1ccc(N=c2[n-][n+](-c3ccccc3)cn2-c2ccccc2)cc1,x,85*,1.8,-38
C=CCn1c(COc2ccccc2)n[nH]c1=S,x,104,-0.65,-40
O=C(Cc1nc2ccccc2s1)c1ccccc1,-8,72*,-1.1,x
CC(C)OCC(O)CN (stereo not given),-1,102,1.9,32*
CC1(C)CC(/C=C/c2ccccn2)=Cc2c1sc(N)c2C#N,37,86,0,x
NC(=O)c1c(NC(=O)/C=C/c2cccs2)sc2c1CCCC2,53*,99,-0.15,-43
CC(C)(C)c1ccccc1N1C(=O)C=CC1=O,x,x,-1.6,x
FC(F)(F)CN(Cn1nc(-c2ccco2)oc1=S)Cn1nc(-c2ccco2)oc1=S,80,76*,-0.2,-8
O=S(=O)(c1ccc(=S)[nH]c1)N1CCCCCC1,95*,106,1.6,-8
Cc1cn(C2CC(O)C(CO)O2)c(=O)[nH]c1=O (stereo not given),-16,106,-0.35,-26
Cn1c(=O)[nH]c2c(nc(-c3ccccc3)n2C)c1=O,x,109,2.1,5
Cc1ccc(C(=O)CN(Cc2ccccc2)c2ccccc2)cc1,-8,105,-0.45,-4
Cc1nc(CSc2nncs2)cs1,80*,83*,-0.3,-40
NC(=O)N1C(=O)C=CC1=O,81,x,-8.5*,-2
O=C(CCc1nc2sc3c(c2c(=O)[nH]1)CCCC3)N1CCCCC1,x,x,0.65,x
O=C(/C=C/c1ccccc1Cl)Nc1ncn[nH]1,x,67*,1.6,-30
O=c1[nH]sc2ccccc12,105,98,-6.1,51*
Brc1ccc(NCc2ccco2)cc1,-22,102,0.2,1
SMILES,MbtI inh,PV pol inh,AID504770,Mtb MenB inh
COC(=O)c1cc2cccc(OC)c2oc1=O,10,101,-0.65,15
Cc1nc(-c2cccs2)cs1,1,100,-0.2,x
COC(=O)Cc1c(C)c2ccc(O)c(C)c2oc1=O,114,105,1.6,7
O=C(O)CC1(O)c2ccccc2C(=O)N1Cc1ccccc1 (stereo not given),x,90*,1.6,-37
CCc1ccc(NC(=O)C(C)N2C(=O)c3ccccc3C2=O)cc1 (stereo not given),7,100,0.75,6
COc1cc(NC(C)CCCN)c2ncccc2c1 (stereo not given),3,58*!,0.25,-4
CC(C)CN(C(=O)c1ccncc1)c1nc2ccccc2s1,71*,87*,-0.55,-7
O=C(Cn1cnc2ccccc2c1=O)N1CCCCCC1,5,100,1.4,33*
COc1ccccc1-c1nnc(SCC(=O)c2ccc(F)cc2)n1-c1ccccc1,x,83*,x,x
CCN(CC)S(=O)(=O)c1ccc2c(c1)nc(CC(=O)O)n2C,94*,81*,0.5,-21
CCN1CCCC1CNc1ncnc2c1cnn2-c1ccc(C)cc1 (stereo not given),118,101,-1.1,-22
CCOC(=O)c1ccc(N2C(=O)CC(N3CCN(c4ccc(O)cc4)CC3)C2=O)cc1 (stereo not given),11,101,-0.3,17
Cc1ccc2nc(C3=C(O)CN(CC(C)C)C3=N)[nH]c2c1,3,98,-0.85,12
CCOC(=O)CSc1nc(-c2ccccc2)ns1,52*,93,-0.05,-2
O=C(CSc1ccc(Cl)cc1)c1ccco1,61*,100,-0.05,x
